Source: PubChem (National Center for Advancing Translational Sciences (NCATS))
RORg inh = qHTS for inhibitors of ROR gamma transcriptional activity; Nuclear receptor ROR-gamma (Mus musculus), P51450; Drosophila S2 Gal4-RORgamma UAS-luciferase reporter, 20 h; Potency, µM (series often up to 53.6 µM), for the others: top-dose activity change, negative = inhibition, most hits filed as inhibitors; actives 5.4% (n = 310,000); note: potency is the fitted concentration of half-maximal effect; nearly all actives have a fitted effect of over 60% in size
Target sequence (P51450 whole entry, looked up, the tested form may be a part): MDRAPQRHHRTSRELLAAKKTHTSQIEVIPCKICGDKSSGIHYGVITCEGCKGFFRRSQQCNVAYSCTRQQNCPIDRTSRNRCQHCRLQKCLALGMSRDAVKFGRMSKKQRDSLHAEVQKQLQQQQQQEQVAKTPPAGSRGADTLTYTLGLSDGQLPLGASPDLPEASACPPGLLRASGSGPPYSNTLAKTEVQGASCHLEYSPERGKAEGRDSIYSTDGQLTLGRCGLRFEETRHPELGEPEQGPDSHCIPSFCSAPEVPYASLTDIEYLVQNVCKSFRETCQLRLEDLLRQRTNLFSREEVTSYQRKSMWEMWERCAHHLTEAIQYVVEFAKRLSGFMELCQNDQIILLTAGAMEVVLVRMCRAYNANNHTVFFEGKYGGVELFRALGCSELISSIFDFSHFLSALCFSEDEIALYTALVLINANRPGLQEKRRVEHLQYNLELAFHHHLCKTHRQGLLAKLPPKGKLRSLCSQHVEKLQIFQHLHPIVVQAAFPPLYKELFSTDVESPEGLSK
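Stably transfected Drosophila Schneider cells are the test system, with ROR gamma fused to Gal4 and luciferase under UAS control; luminescence is read after 20 hr of 700 uM copper sulfate induction at ambient temperature.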
LDHA inh = qHTS assay for inhibitors of human lactate dehydrogenase; AID 1347041, 2019; L-lactate dehydrogenase A chain (Homo sapiens), P00338; activity change, % (values are at about 110 or 230 µM); actives 0.15% (n = 480,000); purified LDHA, NADH/diaphorase-resazurin fluorescence; active compounds read low; in the data active = activity change below about -30%; inconclusive = mostly about -25% to -30%;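 note: plate controls were DMSO wells for no effect and wells without enzyme for full effect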
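LDH5 2 nM; NADH 0.06 mM, pyruvate 0.2 mM; 200 mM Tris pH 7.4, EDTA, Tween-20; 5 min RT. Detection: diaphorase 0.133 mg/mL + resazurin 37 µM, fluorescence ex540/em590 at 0 and 20 min; normalized to enzyme-free and DMSO wells.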
VP16 counter = VP16 counterscreen qHTS for inhibitors of ROR gamma transcriptional activity. Drosophila S2 Gal4-VP16 UAS-luciferase, luminescence, 20 h. Potency, µM (titrated, usually from 53.6 µM), without a hit: at the highest dose activity, negative = inhibition, hits mostly inhibitors. actives 3.5% (n = 310,000). AID 2546, 2010;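 note: Gal4-VP16 expression switched on by copper sulfate through the metallothionein promoter; potency is the fitted concentration of half-maximal effect; nearly all actives have a fitted effect of over 50% in size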
DT40 TDP1 CPT = qHTS for Inhibitors of human tyrosyl-DNA phosphodiesterase 1 (TDP1): qHTS in cells in presence of CPT. chicken DT40 Tdp1-/-;hTDP1 cells + 20 nM CPT, ATP luminescence, 48 h. Potency, µM (highest dose often 46.2 µM), for the others: top-dose activity change, negative = growth inhibition, usual class: inhibitors. actives 12% (n = 420,000); note: potency is the fitted concentration of half-maximal effect; nearly all actives have a fitted effect of over 55% in size
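Chicken DT40 Tdp1-/- cells stably complemented with human TDP1 were seeded at 400 cells/well in medium containing 20 nM camptothecin, exposed to pin-transferred compounds, and grown at 37 °C for at least 48 hr. Viability was read as ATP luminescence.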
TDP1 cell noCPT = qHTS for Inhibitors of human tyrosyl-DNA phosphodiesterase 1 (TDP1): qHTS in cells in absence of CPT. Potency, µM (top dose mostly 46.2 µM), inactives show top-dose activity change, negative = growth inhibition, most hits filed as inhibitors. actives 15% (n = 420,000). AID 686978, 2013. DT40 Tdp1-/- hTDP1 cells, no CPT, ATP luminescence, 48 h; note: potency is the fitted concentration of half-maximal effect; nearly all actives have a fitted effect of over 55% in size
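Stably hTDP1-transfected Tdp1-null chicken DT40 cells were treated with library compounds minus camptothecin and grown for at least 48 hr at 37 °C, after which cellular ATP was quantified by luminescence.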
IL-1B inflam inh = qHTS for Inhibitors of Inflammasome Signaling: IL-1-beta AlphaLISA Primary Screen | THP-1 LPS/ATP IL-1B secretion, AlphaLISA, 16 h; active compounds read low | activity change, % at 57.5 µM | actives 4.7% (n = 360,000) | AID 743279, 2014; in the data active = activity change below about -50%; inconclusive = mostly about -30% to -49%
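Secreted IL-1B measured by AlphaLISA bead assay after 16 h compound exposure of THP-1 cells; compounds (final up to 57.5 uM) added 1 h before LPS (250 ng/mL) and ATP (1.25 mM) stimulation; lower signal means less secretion.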
* hit, by the source's call; [ ] = another dose, or the depositor's remark. Sampled rows, rich in hits. Any-hit rate of the full collection: about 18%. Unless noted, calls come from the whole dose curve; as a rule, active = well fitted curve in the direction sought with a large enough effect; inconclusive = small, poorly fitted or top-dose-only effect, or another doubt; inactive = no such curve, though single readings can be large; an effect the other way counts as inactive or inconclusive. Unless noted, % is set by controls: 0 for no effect and ±100 for the full control effect.

How did COc1ccc(-c2cc(C(F)(F)F)nc(S(=O)(=O)CCCC(=O)Nc3cccnc3Cl)n2)cc1OC do in these assays?
RORg inh: 1.58µM*; LDHA inh: 3.8; VP16 counter: inconclusive; DT40 TDP1 CPT: 2.31µM*; TDP1 cell noCPT: 3.66µM*; IL-1B inflam inh: -107.2*

Results for CN(C)CCCNc1nc2cc(-c3ccccc3CO)sc2c(=O)n1C ?
LDHA inh: -4.7; DT40 TDP1 CPT: -16.4%; TDP1 cell noCPT: -1.7%; IL-1B inflam inh: 0.4

Results for COc1ccc2nc(NC(=O)c3ccc([N+](=O)[O-])o3)sc2c1 ?
RORg inh: inconclusive; LDHA inh: -8.0; VP16 counter: 11.2µM*; DT40 TDP1 CPT: 23.1µM*; TDP1 cell noCPT: 13µM*; IL-1B inflam inh: -87.9*

Results for CCCCn1c(N)c(N(C(=O)c2cc3c(s2)CCC3)C2CCCC2)c(=O)[nH]c1=O ?
LDHA inh: -8.0

Results for Cc1nc2ccc(CN(C)c3ccc(C(=O)N[C@@H](CCC(=O)O)C(=O)O)s3)cc2c(=O)[nH]1 ?
DT40 TDP1 CPT: 0.0084µM*; TDP1 cell noCPT: 0.0042µM*

How did O=C(NC(CSCc1ccccc1)C(=O)N/N=C/c1ccc(O)cc1O)c1ccc([N+](=O)[O-])cc1 (stereo unspecified) do in these assays?
RORg inh: inconclusive; LDHA inh: 2.9; VP16 counter: -14.6%; DT40 TDP1 CPT: 7.08µM*; TDP1 cell noCPT: 4.47µM*; IL-1B inflam inh: 112.5

How did CN(Cc1ccccc1N1CCOCC1)C(=O)c1ccc2c(c1)S(=O)(=O)c1ccccc1C2=O do in these assays?
LDHA inh: 3.8

Results for O=C1/C(=C\c2cccnc2)Sc2ccccc21 ?
RORg inh: inconclusive; LDHA inh: -0.6; VP16 counter: inconclusive; DT40 TDP1 CPT: inconclusive; TDP1 cell noCPT: 20.6µM*; IL-1B inflam inh: -25.8

How did CCn1c(-c2ccc(C)cc2)n[nH]c1=S do in these assays?
RORg inh: 8.91µM*; LDHA inh: -8.2; VP16 counter: 11.2µM*; DT40 TDP1 CPT: 20.6µM*; TDP1 cell noCPT: inconclusive; IL-1B inflam inh: 12.7

How did O=C(NCCCN1CCOCC1)/C(=C/c1ccc(-c2cccc([N+](=O)[O-])c2)o1)NC(=O)c1ccccc1 do in these assays?
LDHA inh: -4.3; DT40 TDP1 CPT: inconclusive; TDP1 cell noCPT: inconclusive; IL-1B inflam inh: inconclusive

What do the screens show for `Cc1cccc(C)c1-n1ncc(C(=O)NCc2ccc3c(c2)OCO3)c1C1CCN(C(=O)OC(C)(C)C)CC1`?
LDHA inh: 3.4; DT40 TDP1 CPT: inconclusive; TDP1 cell noCPT: 14.6µM*

What do the screens show for `N#C/C(=C/c1ccc(-c2ccccc2)o1)c1nc(-c2cccs2)cs1`?
RORg inh: inconclusive; LDHA inh: -0.1; VP16 counter: 0.1µM*; DT40 TDP1 CPT: -29.3%; TDP1 cell noCPT: inconclusive; IL-1B inflam inh: 0.0

Results for Cc1c(CCl)cc(C(=O)O)cc1CCl ?
LDHA inh: 1.6

What do the screens show for `CCOC(=O)c1c(C)n(C)c2cc(Br)c(OC)cc12`?
RORg inh: -8.6%; LDHA inh: -3.3; VP16 counter: 2.5%; DT40 TDP1 CPT: -5.0%; TDP1 cell noCPT: -3.1%; IL-1B inflam inh: 13.7

What do the screens show for `Cc1ccc(-c2c(-c3cn4ccc(C)cc4n3)c(=O)n(C)c(=O)n2C)cc1`?
LDHA inh: 22.0

Results for Cc1c(CNC2CCCCCC2)c(C(=O)O)c(C)n1Cc1ccc(F)cc1 ?
LDHA inh: -4.3; DT40 TDP1 CPT: 5.2%; TDP1 cell noCPT: -10.9%

How did O=C(N/N=C/c1cccs1)c1cccc2cc[nH]c12 do in these assays?
RORg inh: 2.82µM*; LDHA inh: -3.0; VP16 counter: inconclusive; DT40 TDP1 CPT: inconclusive; TDP1 cell noCPT: inconclusive; IL-1B inflam inh: -24.6

Results for CCn1nnc2cc(C(=O)Nc3nc(-c4ccc5c(c4)CC(=O)N5)cs3)ccc21 ?
LDHA inh: -2.6

How did COc1cccc(-c2csc(/C(C#N)=C/c3ccccc3C(F)(F)F)n2)c1 do in these assays?
LDHA inh: 5.1

What do the screens show for `Cc1nn(C)c2c1c(-c1ccccc1)cc(=O)n2CC(=O)NC(C)(C)C`?
LDHA inh: -1.6; DT40 TDP1 CPT: inconclusive; TDP1 cell noCPT: inconclusive

How did COc1ccc(/C=C/C(=O)c2ccc3ccccc3c2OC(F)F)cc1 do in these assays?
LDHA inh: 5.1

How did COC(=O)[C@]1(Cc2ccccc2)N[C@H](CN(C)C(=O)c2ccc(C(C)(C)C)cc2)[C@@H]2C(=O)N(Cc3ccccc3)C(=O)[C@@H]21 do in these assays?
LDHA inh: 2.9; DT40 TDP1 CPT: 14.6µM*; TDP1 cell noCPT: 20.6µM*; IL-1B inflam inh: -6.4

How did Cc1ccc(C)c(NC(=O)N2CCCC2c2ccccc2Cl)c1 (stereo unspecified) do in these assays?
LDHA inh: 2.7

How did COc1ccc(Nc2nc(-c3ccc(OC)cc3)nc3ccccc23)cc1 do in these assays?
LDHA inh: -15.5

How did COc1ccc(C)cc1NC(=O)CCCN1C(=S)NC(C)(C)CC1C (stereo unspecified) do in these assays?
RORg inh: 1µM*; LDHA inh: 1.3; VP16 counter: 4.47µM*; DT40 TDP1 CPT: -22.3%; TDP1 cell noCPT: inconclusive; IL-1B inflam inh: 13.2

Results for O=C(c1cc(-c2ccc(Br)cc2)on1)N1CCCCCC1 ?
RORg inh: -0.6%; LDHA inh: -6.8; VP16 counter: inconclusive; DT40 TDP1 CPT: 2.0%; TDP1 cell noCPT: 7.7%; IL-1B inflam inh: -8.6

How did CCC(Sc1nccn1-c1cccc(F)c1)C(=O)Nc1cc(C)on1 (stereo unspecified) do in these assays?
LDHA inh: -2.6

How did COc1ccc(N2CCN(C(=O)c3cn(C4CCCC4)c(=O)c4c3c3ccccc3n4C)CC2)cc1 do in these assays?
RORg inh: -11.7%; LDHA inh: 4.8; VP16 counter: -17.7%; DT40 TDP1 CPT: 16.4µM*; TDP1 cell noCPT: 16.4µM*; IL-1B inflam inh: -14.1
